Assay results: PubChem BioAssay (NCI)
Compounds without any hit were thinned out: in the full panel of roughly 79,000, 15% have a hit. Values without a mark were called inactive. Activity calls are given as the source filed them. Rule as the data show it: active = growth inhibition above about 70%; inactive = the rest.

Tests used:
[1] = NCI Yeast Anticancer Drug Screen. Data for the rad50 strain (AID 155);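 also: 0% = growth of vehicle-only cultures of the same strain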; conditions: S. cerevisiae rad50 strain growth inhibition; at 50.0 µM; hits give high values
Method in brief: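 DNA repair mutant yeast, compound exposure, growth read-out; inhibition is taken relative to vehicle.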

[2] = NCI Yeast Anticancer Drug Screen. Data for the mec2-1 strain (AID 157); conditions: S. cerevisiae mec2-1 strain, at 50.0 µM, hits give high values
Method in brief: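 Compounds were applied to mec2-1 yeast cells. Their growth was then compared with that of vehicle-treated cultures to give growth inhibition.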

[3] = NCI Yeast Anticancer Drug Screen. Data for the sgs1 mgt1 strain (AID 161);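 also: 0% = growth of cultures given vehicle only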; conditions: S. cerevisiae sgs1 mgt1 strain, at 50.0 µM, hits give high values
Method in brief: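 This yeast growth screen uses a strain with defined DNA-repair lesions; compound-treated growth is compared with vehicle-treated growth.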

[4] = NCI Yeast Anticancer Drug Screen. Data for the cln2 rad14 strain (AID 165);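 also: 0% = growth equal to vehicle treated cultures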; conditions: S. cerevisiae cln2 rad14 strain, at 50.0 µM, hits give high values
Method in brief: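 Strain: cln2 rad14 yeast, altered in cell cycle control and DNA damage repair. Read-out: growth inhibition vs vehicle.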

[5] = NCI Yeast Anticancer Drug Screen. Data for the bub3 strain (AID 167); conditions: S. cerevisiae bub3 mutant strain, at 50.0 µM, hits give high values
Method in brief: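 In this screen, a yeast mutant lacking normal mitotic checkpoint function is challenged with compound. Relative growth versus vehicle gives the inhibition value.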

[6] = NCI Yeast Anticancer Drug Screen. Data for the mlh1 rad18 strain (AID 175); conditions: S. cerevisiae mlh1 rad18 strain growth inhibition; at 50.0 µM; hits give high values
Method in brief: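 A repair-deficient yeast strain is exposed to test compound, and growth is scored relative to vehicle-treated controls.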

| SMILES | growth inhibition [1] | growth inhibition [2] | growth inhibition [3] | growth inhibition [4] | growth inhibition [5] | growth inhibition [6] |
| --- | --- | --- | --- | --- | --- | --- |
| CC(C)(C)c1ccc(-c2nc3ccc([N+](=O)[O-])cc3c(=O)o2)cc1 | 12.1% | 15.8% | 35% | -13.1% | 16.1% | 33.5% |
| NC(=S)N/N=C/c1ccc(Cl)cc1Cl | 65.7% | 42.5% | 35.9% | 28.3% | 45.2% | 38.7% |
| COc1ccc(Cl)c2c(=O)c3ccc4c(c3[nH]c12)C(=O)c1ccccc1C4=O | 21.8% | -5.6% | 4.25% | -17.6% | 3.8% | 4.65% |
| CC(SC(=S)SC(C)C(=O)O)C(=O)O (configuration not stated) | 6% | 15.3% | 22.3% | 44% | -6.1% | 15.3% |
| O=C1c2ccccc2C(=O)N1CCn1[nH]c(=O)c2ccccc2c1=O | -3.25% | -10.4% | -6.55% | 8.9% | -3.6% | 14.1% |
| CCCCCCCCCCCSc1ccc2ccccc2c1 | 5.75% | 14.7% | 6.75% | -20.5% | -18.6% | 5.3% |
| O=C(O)CS(=O)(=O)CC(=O)O | -10.3% | -11.4% | -10.2% | -6.65% | -23.4% | -12.1% |
| O=C(COc1ccc(Cl)cc1Cl)Nc1ccc2ccccc2c1 | 49.4% | 46% | 59.4% | 18.9% | 54.5% | 36.7% |
| CC(=O)CCc1ccc(Cl)cc1 | -21.6% | -3.55% | -1% | 3.1% | 5.4% | -4.4% |
| Cc1cc(=O)[nH]c2[nH][nH]c(=O)c12 | -12.3% | -28.6% | -43.6% | -7.35% | 2.85% | -8.8% |
| CN(C)CCNC(=O)Cn1cnc2cccc([N+](=O)[O-])c2c1=O | 34.5% | 17% | 4.85% | 20.6% | 20.9% | -34.6% |
| NNC(=O)c1oc2ccccc2c1CN(CCO)CCO | 3.75% | -2.4% | 3.45% | -2.45% | -1.15% | -5.1% |
| O=C(c1ccccc1)c1cccs1 | -19.3% | -1.9% | -12.7% | -45.6% | -14.5% | -17.9% |
| O=C(c1ccccc1Cl)c1ccc2ccccc2c1C(=O)O | 2.5% | -0.55% | -0.6% | 6% | -10% | 2.95% |
| CC1c2c(ccc3c2CCC=C3)CCC1CC1=CCCc2ccc3ccccc3c21 (configuration not stated) | 6.7% | -1.6% | 1.1% | -13.3% | 0.1% | 9.85% |
| COc1cccc(Oc2c(O)c3ccc(OC)cc3oc2=O)c1 | 1% | 11.2% | -2.1% | 27.2% | 0.05% | 8.75% |
| COc1ccccc1NC(=O)CC(=O)NN | -0.25% | 2.15% | -3.9% | -25.1% | -1.8% | 0.7% |
| CCOC(=O)c1ccc(NC(=O)Nc2ccc(F)c([N+](=O)[O-])c2)cc1 | 7.3% | 46.1% | 46.5% | 7% | 28.9% | 23.6% |
| Fc1c(F)c(F)c(CSc2nc3ccccc3[nH]2)c(F)c1F | -42% | -20.1% | -26.7% | -7.35% | 0.35% | -16.7% |

| SMILES | growth inhibition [1] | growth inhibition [2] | growth inhibition [3] | growth inhibition [4] | growth inhibition [5] | growth inhibition [6] |
| --- | --- | --- | --- | --- | --- | --- |
| CCOC(=O)/C(C#N)=C/c1ccccc1OC | 35.6% | 38.9% | 31.9% | 10.5% | 47.5% | 47.5% |
| COc1ccc(Cl)c(C(=O)O)c1 | 19.1% | 6.9% | 4.1% | 21.4% | 6.85% | 28.4% |
| CCN(CC)CCC(=O)Nc1cc(OC)cc2cccnc12 | 10.7% | 10.5% | 6.25% | -21.1% | -19.4% | -8.1% |
| CN(/C=C1\CCCCC1=O)c1ccccc1 | -4.35% | -17.2% | -35.4% | -14.4% | -22.2% | -7% |
| CC(=O)OCC(=O)O[C@@H]1[C@H]2[C@@H](OC(=O)c3ccccc3)[C@@H](C)C[C@]2(O)[C@H](OC(C)=O)[C@@]2(C)C[C@]1(OC(C)=O)C[C@H]1C(=O)C(C)(C)[C@@H](OC(C)=O)[C@@H]12 | -7.35% | 8.2% | -0.3% | -15.3% | 0.3% | -17.8% |
| ClCCCc1ccccc1C1=NCCc2ccccc21 | 28.4% | 19% | -14.5% | 3.25% | -14.7% | 9.9% |
| [N-]=[N+]=NC[C@H]1OCO[C@H](CN=[N+]=[N-])[C@@H](OCCOCCCl)[C@@H]1OCCOCCCl | -13.1% | -23.4% | -10.6% | -21.1% | -28.8% | -15.8% |
| Cc1ccc(NC(=O)OCC(F)(F)C(F)(F)C(F)(F)F)c(NC(=O)OCC(F)(F)C(F)(F)C(F)(F)F)c1 | -9.15% | -12.1% | -8.6% | -33.6% | -4.05% | 12.8% |
| COc1ccccc1NC(=O)Nc1ccc(Nc2ccccc2)cc1 | 92.7% (active) | 94.2% (active) | 92.2% (active) | 90.3% (active) | 92.2% (active) | 92.7% (active) |
| CC12CCCC=C1N(C=O)c1ccccc12 (configuration not stated) | -6.1% | 26.3% | 14.7% | 11.6% | -28.1% | 16.8% |
| COc1ccc(C2N(C(C#N)c3ccccc3OC)CCCN2C(C#N)c2ccccc2OC)c(OC)c1 (configuration not stated) | 57.1% | 18.3% | 30.3% | 25.4% | -2.55% | 42% |
| C=CC(O)C(C)C (configuration not stated) | 10.7% | -8.35% | -2.55% | -2.95% | -1.55% | 3.1% |
| Cc1cccc(C(=O)N(C)C)c1 | -0.7% | 1.75% | -6.4% | -17.8% | 4% | 3.75% |
| COc1ccc2nc(-c3ccccc3)c(=O)[nH]c2c1 | 4.1% | 13.8% | 24.7% | 12.6% | 25.1% | 10.5% |
| C/C(=C\c1ccccc1)C(=O)c1ccccc1 | -0.45% | 3.85% | 1.3% | -3.15% | 3.45% | 20% |
| CCOC(=O)C1(C)CCCC1=O (configuration not stated) | 13.8% | -8.6% | 3.95% | 6.95% | 2.6% | -0.4% |
| CC1COC(c2cc3c(cc2Cl)OCO3)O1 (configuration not stated) | -12.4% | -2.4% | -20.3% | -10.9% | -26.6% | -0.4% |
| N#Cc1cccc(Br)c1 | -11.9% | -15.8% | -1% | -11.4% | -14.9% | 13.1% |
